# Results taken from ChEMBL document CHEMBL1157539, “Thousands of chemical starting points for antimalarial lead identification” (Nature, 2010).
# What was measured:
# Assay type in all cases: functional
# Plasmodium falciparum [1] = assay: GSK_TCMDC: Inhibition of Plasmodium falciparum 3D7 in whole red blood cells, using parasite LDH activity as an index of growth. Test compounds present at 2uM
# Plasmodium falciparum [2] = assay: GSK_TCMDC: Inhibition of Plasmodium falciparum Dd2 in whole red blood cells, using parasite LDH activity as an index of growth. Test compounds present at 2uM
# HepG2 = assay: GSK_TCMDC: Percent inhibition of human HepG2 cell line. Test compounds present at 10uM.
SMILES,Inhibition (Plasmodium falciparum [1]) [%],Inhibition (Plasmodium falciparum [2]) [%],Inhibition (HepG2) [%]
COc1ccc(CCNCCCCCCNCCc2ccc(Cl)c(Cl)c2)cc1OC.Cl,100,10,59
O=C(Nc1cccc(-c2nc3ccccc3[nH]2)c1)c1ccc(-c2cccc([N+](=O)[O-])c2)o1,93,28,22
Cc1c(-c2cccc(C(C)(C)NCCCN3CCCCC3)c2)cnc(N)c1C.Cl,95,2,5
Nc1nc(N)c2c(Cc3ccccc3)cccc2n1,94,3,68
COc1cc(Cc2cnc(N)nc2N)cc(OCCCCC2NC(=O)NC2=O)c1OC (stereo not drawn),94,0,2
CNC(=O)c1ccc2nc(-c3ccc(-c4ccccc4)cc3)n(CC3CCN(CC4CCCC4)CC3)c2c1.O=C(O)C(F)(F)F,84,36,13
CC(C)CCOc1ccc(NC(=O)c2cccs2)cc1,95,95,11
FC(F)(F)c1ccc(/C=C/c2cncnc2Nc2ccc3[nH]c(Cc4ccccc4)nc3c2)cc1,100,100,21
Cn1cncc1-c1ccc2ncnc(Nc3ccc4c(cnn4Cc4ccccc4)c3)c2c1,100,99,1
Cc1cc(-c2cccc(CNC3CCN(C)CC3)c2)ccc1S(=O)(=O)NCc1ccccc1.O=C(O)C(F)(F)F,99,90,53
CN(C)CCOc1ccnc2ccc(NC(=O)Cc3ccc(-c4ccncc4)c4ccccc34)cc12,100,100,10
COc1cc(F)c2ncc(Cl)c(CCN3CCC(NCc4ccc5c(c4)OCCO5)CC3)c2c1.Cl,97,92,35
CS(=O)(=O)Nc1ccc2[nH]cc(C3CCN(CC4CCC(NC(=O)/C=C/c5ccc(Cl)c(Cl)c5)CC4)CC3)c2n1 (stereo not drawn),99,10,2
O=C1OC2(CCN(C(=O)c3ccc(-n4cnnn4)cc3)CC2)CN1Cc1ccc(Cl)c(Cl)c1,97,70,11
FC(F)(F)c1ccc2[nH]c(-c3cccc(-c4ccc(CNCCc5ccncc5)cc4)c3)nc2c1.O=C(O)C(F)(F)F,99,100,23
COc1cc(F)c2nccc([C@@H](O)CN3CCC(NCc4cc5c(cc4F)OCCO5)CC3)c2c1,99,45,23
COc1ccc(Oc2ccc(Nc3ccnc4ccc(C(F)(F)F)cc34)cc2)cc1OC.Cl,90,17,0
Cc1[nH]c(C)c(-c2ccc(CCc3ccc(F)cc3F)cc2)c(=O)c1Br,97,98,0
N#Cc1ccc2c(c1)CCN(CCCn1c(-c3ccc4ccccc4c3)nc3ccncc31)CC2,100,97,38
CCc1nonc1NC(=O)c1oc2c(C)c(C)ccc2c1C,89,64,1
Cl.FC(F)(F)c1cc(CNCCCNc2nc3ccncc3[nH]2)ccc1Cl,99,15,11
